Article PMC7862700, “An all-to-all approach to the identification of sequence-specific readers for epigenetic DNA modifications on cytosine”

Assays:
Assay in all cases: DAPPL (digital affinity profiling via proximity ligation, sequencing); 10 mM Tris-HCl pH 7.5, 50 mM NaCl, 1 mM DTT, 4% glycerol, room temperature, 30 min; GST-TFs on glutathione beads, 16-mer random dsDNA library, 0.1% formaldehyde crosslink after washing; high values mean tight binding
Conditions in all cases: protein: recombinant; tags: N-terminal GST; dsDNA, one strand shown
[1] = molecular target: T1, FLI1 (Homo sapiens, UniProt Q01543 1-452)
T1 sequence: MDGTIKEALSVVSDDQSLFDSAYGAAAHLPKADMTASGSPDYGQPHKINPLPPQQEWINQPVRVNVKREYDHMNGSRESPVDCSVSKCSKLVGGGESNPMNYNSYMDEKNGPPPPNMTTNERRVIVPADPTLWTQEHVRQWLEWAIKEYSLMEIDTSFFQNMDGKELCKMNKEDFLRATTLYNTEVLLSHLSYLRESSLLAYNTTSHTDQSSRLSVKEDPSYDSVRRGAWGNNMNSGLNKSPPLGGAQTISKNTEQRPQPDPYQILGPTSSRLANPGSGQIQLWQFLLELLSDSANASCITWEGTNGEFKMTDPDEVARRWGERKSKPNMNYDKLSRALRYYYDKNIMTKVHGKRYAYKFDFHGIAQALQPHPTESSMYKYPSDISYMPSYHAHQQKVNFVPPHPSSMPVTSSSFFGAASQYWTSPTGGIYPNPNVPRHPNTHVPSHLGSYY
Procedure, shortened: (§1)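 Pools were built from human transcription factors expressed in yeast as GST fusions, captured on glutathione beads and DNA-barcoded, along with a tag-only sample. Incubation with 200 nmole of a 16-mer random double-stranded DNA library lasted 30 min at room temperature in Tris/NaCl/DTT/glycerol buffer, and was followed by washing, 0.1% formaldehyde crosslinking, proximity ligation, PCR amplification and Illumina NextSeq500 sequencing. Binding signal is the quotient of each hexamer's read frequency for a factor and its frequency for the tag-only sample.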

[2] = molecular target: T2, ELK1 (Homo sapiens, UniProt P19419 1-428)
T2 sequence: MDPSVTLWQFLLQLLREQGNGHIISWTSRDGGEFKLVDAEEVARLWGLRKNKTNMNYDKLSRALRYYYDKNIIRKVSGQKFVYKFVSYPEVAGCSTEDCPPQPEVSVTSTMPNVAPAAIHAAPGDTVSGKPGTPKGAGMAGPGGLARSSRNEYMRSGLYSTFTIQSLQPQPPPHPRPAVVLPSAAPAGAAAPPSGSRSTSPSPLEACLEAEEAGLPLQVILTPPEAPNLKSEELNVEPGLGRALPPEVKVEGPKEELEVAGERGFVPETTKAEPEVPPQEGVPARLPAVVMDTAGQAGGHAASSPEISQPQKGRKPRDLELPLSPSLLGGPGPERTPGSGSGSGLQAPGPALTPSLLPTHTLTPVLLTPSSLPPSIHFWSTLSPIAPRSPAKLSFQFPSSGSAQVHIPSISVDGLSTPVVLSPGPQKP
Procedure, shortened: as §1

[3] = molecular target: T3, GABPA (Homo sapiens, UniProt Q06546 1-454)
T3 sequence: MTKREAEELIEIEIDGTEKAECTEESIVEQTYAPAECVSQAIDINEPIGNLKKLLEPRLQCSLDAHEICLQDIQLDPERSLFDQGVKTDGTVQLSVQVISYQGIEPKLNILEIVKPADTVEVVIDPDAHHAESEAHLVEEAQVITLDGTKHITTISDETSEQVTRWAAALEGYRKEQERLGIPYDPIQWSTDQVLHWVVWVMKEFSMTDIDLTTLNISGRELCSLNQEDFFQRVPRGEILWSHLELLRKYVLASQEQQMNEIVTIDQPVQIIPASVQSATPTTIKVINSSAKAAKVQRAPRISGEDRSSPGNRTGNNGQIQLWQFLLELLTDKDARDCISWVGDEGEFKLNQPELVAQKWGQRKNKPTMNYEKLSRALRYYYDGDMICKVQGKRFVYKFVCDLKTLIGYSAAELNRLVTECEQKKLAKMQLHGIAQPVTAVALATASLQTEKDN
Procedure, shortened: as §1

[4] = molecular target: ELF1 (Homo sapiens, UniProt P32519 1-619)
Procedure, shortened: as §1

[5] = molecular target: T4, EHF (Homo sapiens, UniProt Q9NZC4 1-300)
T4 sequence: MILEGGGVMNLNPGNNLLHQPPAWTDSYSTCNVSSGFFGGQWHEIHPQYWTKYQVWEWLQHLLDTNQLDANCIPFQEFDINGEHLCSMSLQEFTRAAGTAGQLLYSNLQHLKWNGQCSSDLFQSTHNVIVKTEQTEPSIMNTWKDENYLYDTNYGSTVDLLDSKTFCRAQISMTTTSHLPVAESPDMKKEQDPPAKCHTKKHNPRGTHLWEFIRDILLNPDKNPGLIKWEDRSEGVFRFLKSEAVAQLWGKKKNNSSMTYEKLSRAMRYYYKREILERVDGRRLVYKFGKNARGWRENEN
Procedure, shortened: as §1

[6] = molecular target: SPI1 (Homo sapiens, UniProt P17947 1-270)
Procedure, shortened: as §1

[7] = molecular target: T5, ELK3 (Homo sapiens, UniProt P41970 1-407)
T5 sequence: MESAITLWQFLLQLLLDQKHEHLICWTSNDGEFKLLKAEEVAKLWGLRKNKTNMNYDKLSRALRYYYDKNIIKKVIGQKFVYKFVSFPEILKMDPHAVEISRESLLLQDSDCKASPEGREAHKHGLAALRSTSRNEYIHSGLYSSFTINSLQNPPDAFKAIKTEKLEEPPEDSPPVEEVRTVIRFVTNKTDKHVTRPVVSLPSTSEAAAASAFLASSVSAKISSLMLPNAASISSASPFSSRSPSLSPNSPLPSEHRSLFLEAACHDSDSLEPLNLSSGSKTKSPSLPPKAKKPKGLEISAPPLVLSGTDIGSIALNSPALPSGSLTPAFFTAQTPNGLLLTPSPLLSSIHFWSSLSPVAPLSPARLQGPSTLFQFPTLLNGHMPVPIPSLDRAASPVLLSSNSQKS
Procedure, shortened: as §1

[8] = molecular target: ETV5 (Homo sapiens, UniProt P41161 1-510)
Procedure, shortened: as §1

[9] = molecular target: T6, ETV2 (Homo sapiens, UniProt O00321 1-342)
T6 sequence: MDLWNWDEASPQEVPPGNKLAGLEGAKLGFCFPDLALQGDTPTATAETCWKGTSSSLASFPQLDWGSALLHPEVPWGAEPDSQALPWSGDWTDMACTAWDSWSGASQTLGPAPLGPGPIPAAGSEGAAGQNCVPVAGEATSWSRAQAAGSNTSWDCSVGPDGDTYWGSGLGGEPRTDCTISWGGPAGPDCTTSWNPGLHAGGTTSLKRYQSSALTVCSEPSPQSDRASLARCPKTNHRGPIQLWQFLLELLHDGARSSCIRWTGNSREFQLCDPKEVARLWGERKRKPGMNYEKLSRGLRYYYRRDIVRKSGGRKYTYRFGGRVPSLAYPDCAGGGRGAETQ
Procedure, shortened: as §1

[10] = molecular target: ETV1 (Homo sapiens, UniProt P50549 1-477)
Procedure, shortened: as §1

[11] = molecular target: T7, ETV3L (Homo sapiens, UniProt Q6ZN32 1-361)
T7 sequence: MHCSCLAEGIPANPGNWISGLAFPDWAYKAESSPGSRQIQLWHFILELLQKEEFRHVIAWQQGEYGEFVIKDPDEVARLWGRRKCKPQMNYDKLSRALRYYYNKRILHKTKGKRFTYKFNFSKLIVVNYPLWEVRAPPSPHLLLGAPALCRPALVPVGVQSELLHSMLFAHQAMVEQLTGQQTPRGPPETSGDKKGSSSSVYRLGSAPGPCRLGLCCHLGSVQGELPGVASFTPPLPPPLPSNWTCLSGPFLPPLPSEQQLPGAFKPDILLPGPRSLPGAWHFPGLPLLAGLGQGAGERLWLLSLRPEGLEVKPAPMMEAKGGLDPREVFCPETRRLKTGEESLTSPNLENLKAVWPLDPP
Procedure, shortened: as §1

[12] = molecular target: T8, ETV3 (Homo sapiens, UniProt P41162-2 1-143)
T8 sequence: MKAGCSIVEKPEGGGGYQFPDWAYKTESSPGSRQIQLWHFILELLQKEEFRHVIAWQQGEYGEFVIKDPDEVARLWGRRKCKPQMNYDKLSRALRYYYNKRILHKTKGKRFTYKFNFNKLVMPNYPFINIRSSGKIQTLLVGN
Procedure, shortened: as §1

[13] = molecular target: ETV6 (Homo sapiens, UniProt P41212 1-452)
Procedure, shortened: as §1

[14] = molecular target: T9, ERG (Homo sapiens, UniProt P11308 1-479)
T9 sequence: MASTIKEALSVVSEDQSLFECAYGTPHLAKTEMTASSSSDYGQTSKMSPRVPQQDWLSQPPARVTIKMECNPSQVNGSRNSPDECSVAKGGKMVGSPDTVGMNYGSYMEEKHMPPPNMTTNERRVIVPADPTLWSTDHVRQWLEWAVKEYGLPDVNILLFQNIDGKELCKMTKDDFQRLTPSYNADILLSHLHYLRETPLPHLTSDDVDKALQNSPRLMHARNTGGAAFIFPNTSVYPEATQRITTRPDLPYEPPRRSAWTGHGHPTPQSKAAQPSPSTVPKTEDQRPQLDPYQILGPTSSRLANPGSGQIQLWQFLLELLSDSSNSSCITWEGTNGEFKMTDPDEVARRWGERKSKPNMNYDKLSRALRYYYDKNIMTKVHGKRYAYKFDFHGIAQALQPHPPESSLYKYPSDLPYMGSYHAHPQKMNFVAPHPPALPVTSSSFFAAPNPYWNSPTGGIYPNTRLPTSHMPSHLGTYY
Procedure, shortened: as §1

[15] = molecular target: SPIB (Homo sapiens, UniProt Q01892 1-262)
Procedure, shortened: as §1

[16] = molecular target: T10, ELF3 (Homo sapiens, UniProt P78545 1-371)
T10 sequence: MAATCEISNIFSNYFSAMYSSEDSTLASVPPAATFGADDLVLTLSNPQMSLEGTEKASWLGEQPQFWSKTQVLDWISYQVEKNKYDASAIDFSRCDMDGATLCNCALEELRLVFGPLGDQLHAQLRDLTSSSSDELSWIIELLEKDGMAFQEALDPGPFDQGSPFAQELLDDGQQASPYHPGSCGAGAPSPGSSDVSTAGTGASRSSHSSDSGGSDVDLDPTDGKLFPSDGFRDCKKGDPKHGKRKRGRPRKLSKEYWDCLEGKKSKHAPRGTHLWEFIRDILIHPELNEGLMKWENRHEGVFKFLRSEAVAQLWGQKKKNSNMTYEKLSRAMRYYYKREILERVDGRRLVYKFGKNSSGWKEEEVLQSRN
Procedure, shortened: as §1

[17] = molecular target: T11, ETS2 (Homo sapiens, UniProt P15036 1-469)
T11 sequence: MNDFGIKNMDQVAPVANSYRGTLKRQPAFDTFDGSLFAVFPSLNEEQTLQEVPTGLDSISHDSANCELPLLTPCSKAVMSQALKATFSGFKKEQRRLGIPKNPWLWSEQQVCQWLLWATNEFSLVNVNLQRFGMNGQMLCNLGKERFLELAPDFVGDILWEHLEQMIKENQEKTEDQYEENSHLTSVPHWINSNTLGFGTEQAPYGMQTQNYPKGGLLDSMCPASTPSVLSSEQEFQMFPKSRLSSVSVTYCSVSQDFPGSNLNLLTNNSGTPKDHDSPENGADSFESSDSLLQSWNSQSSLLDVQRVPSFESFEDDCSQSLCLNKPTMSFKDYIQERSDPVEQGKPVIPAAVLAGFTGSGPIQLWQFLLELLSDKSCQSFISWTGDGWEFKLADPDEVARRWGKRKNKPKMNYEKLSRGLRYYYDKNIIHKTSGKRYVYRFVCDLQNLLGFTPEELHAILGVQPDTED
Procedure, shortened: as §1

[18] = molecular target: T12, ETV7 (Homo sapiens, UniProt Q9Y603 1-341)
T12 sequence: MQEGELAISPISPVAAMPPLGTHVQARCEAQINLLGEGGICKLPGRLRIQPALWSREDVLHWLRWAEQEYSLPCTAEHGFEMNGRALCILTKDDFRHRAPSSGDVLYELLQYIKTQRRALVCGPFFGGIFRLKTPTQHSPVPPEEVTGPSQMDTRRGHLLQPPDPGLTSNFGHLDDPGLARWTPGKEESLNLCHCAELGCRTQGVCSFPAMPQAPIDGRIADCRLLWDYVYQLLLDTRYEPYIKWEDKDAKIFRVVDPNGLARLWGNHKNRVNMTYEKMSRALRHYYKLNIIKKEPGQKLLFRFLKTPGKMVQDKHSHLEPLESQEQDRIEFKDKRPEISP
Procedure, shortened: as §1

ETV5, sequence (P41161 whole entry): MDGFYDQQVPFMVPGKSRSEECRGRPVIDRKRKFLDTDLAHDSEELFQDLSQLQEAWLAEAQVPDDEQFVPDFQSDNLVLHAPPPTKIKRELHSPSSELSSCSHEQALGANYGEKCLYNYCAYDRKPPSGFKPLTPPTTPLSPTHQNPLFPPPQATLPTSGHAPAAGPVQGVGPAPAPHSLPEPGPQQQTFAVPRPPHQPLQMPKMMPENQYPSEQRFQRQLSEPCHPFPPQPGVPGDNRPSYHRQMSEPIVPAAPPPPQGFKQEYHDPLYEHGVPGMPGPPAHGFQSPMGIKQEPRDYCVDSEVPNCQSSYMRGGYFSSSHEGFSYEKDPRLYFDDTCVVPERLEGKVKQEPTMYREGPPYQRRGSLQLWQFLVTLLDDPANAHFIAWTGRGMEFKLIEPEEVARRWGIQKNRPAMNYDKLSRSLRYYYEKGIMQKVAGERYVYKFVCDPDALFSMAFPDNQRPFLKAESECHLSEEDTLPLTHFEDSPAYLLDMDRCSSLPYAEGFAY
ETV1, sequence (P50549 whole entry): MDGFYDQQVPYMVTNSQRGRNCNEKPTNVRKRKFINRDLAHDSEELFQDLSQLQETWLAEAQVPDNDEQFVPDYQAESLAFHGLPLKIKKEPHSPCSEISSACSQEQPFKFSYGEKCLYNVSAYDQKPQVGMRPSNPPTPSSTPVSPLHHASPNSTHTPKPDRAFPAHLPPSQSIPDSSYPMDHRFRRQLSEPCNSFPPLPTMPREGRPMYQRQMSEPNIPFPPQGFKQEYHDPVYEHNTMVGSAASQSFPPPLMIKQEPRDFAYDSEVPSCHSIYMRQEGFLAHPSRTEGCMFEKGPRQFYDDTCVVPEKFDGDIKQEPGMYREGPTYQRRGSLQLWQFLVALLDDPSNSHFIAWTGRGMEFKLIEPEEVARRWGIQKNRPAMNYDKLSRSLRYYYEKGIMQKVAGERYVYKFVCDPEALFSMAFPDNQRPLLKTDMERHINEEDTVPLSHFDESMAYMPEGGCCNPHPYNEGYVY
ETV6, sequence (P41212 whole entry): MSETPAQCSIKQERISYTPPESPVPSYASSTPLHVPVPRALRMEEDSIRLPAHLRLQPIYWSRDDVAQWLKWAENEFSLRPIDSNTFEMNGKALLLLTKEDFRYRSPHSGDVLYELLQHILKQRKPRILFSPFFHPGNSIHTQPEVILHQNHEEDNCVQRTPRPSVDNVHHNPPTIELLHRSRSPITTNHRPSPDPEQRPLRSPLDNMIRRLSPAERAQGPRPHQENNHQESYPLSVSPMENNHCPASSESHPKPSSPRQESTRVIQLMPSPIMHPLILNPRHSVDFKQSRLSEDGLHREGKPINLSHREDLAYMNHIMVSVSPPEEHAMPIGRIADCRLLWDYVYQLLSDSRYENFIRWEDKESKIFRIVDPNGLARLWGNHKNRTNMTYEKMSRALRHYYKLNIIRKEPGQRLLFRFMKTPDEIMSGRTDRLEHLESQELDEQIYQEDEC
ELF1, sequence (P32519 whole entry): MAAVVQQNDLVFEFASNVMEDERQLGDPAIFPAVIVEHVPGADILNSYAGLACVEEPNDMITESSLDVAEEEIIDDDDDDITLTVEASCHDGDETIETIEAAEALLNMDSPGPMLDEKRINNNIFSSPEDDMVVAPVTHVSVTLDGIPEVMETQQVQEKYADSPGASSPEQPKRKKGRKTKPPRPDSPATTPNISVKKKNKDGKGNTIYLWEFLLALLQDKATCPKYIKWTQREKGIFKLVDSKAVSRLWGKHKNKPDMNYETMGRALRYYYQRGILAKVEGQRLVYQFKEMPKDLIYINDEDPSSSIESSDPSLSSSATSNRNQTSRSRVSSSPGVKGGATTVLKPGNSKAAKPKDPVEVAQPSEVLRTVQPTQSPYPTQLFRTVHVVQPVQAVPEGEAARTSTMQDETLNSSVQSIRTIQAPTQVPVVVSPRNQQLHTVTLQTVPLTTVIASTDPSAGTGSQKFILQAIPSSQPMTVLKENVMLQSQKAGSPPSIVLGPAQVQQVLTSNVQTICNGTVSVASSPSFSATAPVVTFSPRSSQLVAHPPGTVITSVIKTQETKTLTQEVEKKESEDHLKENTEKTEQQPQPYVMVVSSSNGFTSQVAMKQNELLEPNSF
SPIB, sequence (Q01892 whole entry): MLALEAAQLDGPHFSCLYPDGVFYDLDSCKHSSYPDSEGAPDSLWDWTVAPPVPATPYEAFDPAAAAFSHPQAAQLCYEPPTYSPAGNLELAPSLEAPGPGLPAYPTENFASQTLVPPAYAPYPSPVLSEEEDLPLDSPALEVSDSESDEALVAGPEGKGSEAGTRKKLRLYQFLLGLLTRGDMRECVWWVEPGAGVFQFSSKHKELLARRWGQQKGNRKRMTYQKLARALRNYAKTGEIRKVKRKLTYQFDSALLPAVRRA

Sequence | binding signal [1] | binding signal [2] | binding signal [3] | binding signal [4] | binding signal [5] | binding signal [6] | binding signal [7] | binding signal [8] | binding signal [9] | binding signal [10] | binding signal [11] | binding signal [12] | binding signal [13] | binding signal [14] | binding signal [15] | binding signal [16] | binding signal [17] | binding signal [18]
ACTGTA | 1 fold enrichment (6-mer frequency, TF over GST control) | 1.09 fold enrichment (6-mer frequency, TF over GST control) | 1.03 fold enrichment (6-mer frequency, TF over GST control) | 1.08 fold enrichment (6-mer frequency, TF over GST control) | 1.11 fold enrichment (6-mer frequency, TF over GST control) | 1.09 fold enrichment (6-mer frequency, TF over GST control) | 1.04 fold enrichment (6-mer frequency, TF over GST control) | 1.08 fold enrichment (6-mer frequency, TF over GST control) | 1.17 fold enrichment (6-mer frequency, TF over GST control) | 1.02 fold enrichment (6-mer frequency, TF over GST control) | 1.01 fold enrichment (6-mer frequency, TF over GST control) | 1 fold enrichment (6-mer frequency, TF over GST control) | 1.03 fold enrichment (6-mer frequency, TF over GST control) |  |  |  |  | 
CCCGGT | 1.01 fold enrichment (6-mer frequency, TF over GST control) |  |  |  | 1.14 fold enrichment (6-mer frequency, TF over GST control) |  |  | 1.09 fold enrichment (6-mer frequency, TF over GST control) |  | 1.07 fold enrichment (6-mer frequency, TF over GST control) | 1.01 fold enrichment (6-mer frequency, TF over GST control) | 1.09 fold enrichment (6-mer frequency, TF over GST control) | 1 fold enrichment (6-mer frequency, TF over GST control) | 1.09 fold enrichment (6-mer frequency, TF over GST control) | 1.01 fold enrichment (6-mer frequency, TF over GST control) | 1.06 fold enrichment (6-mer frequency, TF over GST control) | 1.04 fold enrichment (6-mer frequency, TF over GST control) | 1.01 fold enrichment (6-mer frequency, TF over GST control)
